The source of these data is PMC12136788.

Residue numbers refer to the chain shown, from its start. In all, about 24,000 sequences were measured (“enrichment r”: median about 0.99, highest 2% from about 3.7 on). What follows is part of a selection rich in the highest values, with near analogues and random picks from the rest.

To fix the notation:
T1: UNK ZnF1-3 (human, UniProt Q9C0B0 31-174)
T1 sequence: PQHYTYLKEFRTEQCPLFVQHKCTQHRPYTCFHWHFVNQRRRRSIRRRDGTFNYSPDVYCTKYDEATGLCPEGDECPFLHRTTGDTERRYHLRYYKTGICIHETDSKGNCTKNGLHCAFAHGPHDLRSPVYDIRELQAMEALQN

B1: chr4:86222814:86222815:+_ENSMUSG00000070934_ENSMUST00000091064|mus_mus|FALSE|FALSE (ssRNA)
RNA: GGGAGUUCUACAGUCCGACGAUCGAAUAUUAAAGACAAAUGAUGCAAAAAAAAAAAAAACACCGUAAUUCAGCAUUUUACUAAAGAGCAUUUGGCAUUAUUUCAACGCAUGAGGAGGCUGUGCUUGGGCCCAUCUACUCUUUCCAACAGAGGAUUGAGCAUCA
B2: chr6:40197388:40197389:+_ENSMUSG00000057716_ENSMUST00000061740|mus_mus|mus_mus_mus_hu_False|68_78 (ssRNA)
RNA: GGGAGUUCUACAGUCCGACGAUCGAGACACUGGGGUGGAUUUAUUCCACCUCUGUUUGCUAGCCUCUAAGAUAGAUUGUUAUUUUGGGAUUCAUGGCCUUGAAUAUCAAGAGGGAAAGGAAGAGGAUGGAAAGAGUCAAGAGUCAACAGAGGAUUGAGCAUCA
B3: 52238803_52238923_934_CDS_ENSG00000023330_ENST00000469224|human|control|control (ssRNA)
RNA: GGGAGUUCUACAGUCCGACGAUCCCCACACACCCGUGGGUGGCGACUCAUUCCUAGGUAGUCAUUACUGCACCAGACUGACACUUGCUUUUUGGUGAUGAGGGAGUCUGAAUAGUCAUCUGCCAUGGGGAAGAUGUGUGCUCGCAACAGAGGAUUGAGCAUCA
B4: 14029136_14029256_1416_CDS_ENSG00000175595_ENST00000311895|human|control|control (ssRNA)
RNA: GGGAGUUCUACAGUCCGACGAUCUUUUUUCUUUUUGAGGGUUCUUUCUUUGGUAGAAGCCCGUUCUUUGUUUUGGGGGUCUUUAGGUCUUUUGUGAGAUUUCCUAAUUCUCUUUGAACUGUCUUCCUUCCUAAAUUUCAUCCACAACAGAGGAUUGAGCAUCA
B5: 80201405_80202562_482_3pUTR_ENSMUSG00000017421_ENSMUST00000017567|mouse|control|control (ssRNA)
RNA: GGGAGUUCUACAGUCCGACGAUCCUGUGGCUGAAAGGAAGUUGAGGCUGCAGAUUCAUCAUCAUCAUAUUCAUCAGAAUCAUCUUGUUGUUUCUUUUUCUGACUCUCUUGUGUUUUCUGUUCAAGAAGUCGCCGUCUUUCAUCCAACAGAGGAUUGAGCAUCA
B6: chr6:30692278:30692279:+_ENSG00000196230_ENST00000327892|hu_hu|FALSE|FALSE (ssRNA)
RNA: GGGAGUUCUACAGUCCGACGAUCCCAGAGUGGAAAGAGAGAGGAGACAUUCAACAAACAAGUAUUUAUUGAGCGCCUACUAUGUGCCAGGCACUGUUCUAGACCCCCCCCAGAAGAAAAAACAAAAAACAAGAUAGAGGCAGCCAACAGAGGAUUGAGCAUCA
B7: chr19:37063429:37063430:+_ENSMUSG00000040565_ENSMUST00000099494|mus_mus|FALSE|FALSE (ssRNA)
RNA: GGGAGUUCUACAGUCCGACGAUCCAUAGCAUCCCAAAGAUGUGGCAACUUCACUGCCAUUUCAGCACCAAAAUGCUUCACUAUAGUUGUUAAGGCAAAUUCAGCUCCUCUCCGCUGUACCAGGUAAGGCUUCUGACCCUCAUCCAACAGAGGAUUGAGCAUCA
B8: chr4:95690885:95690886:+_ENSMUSG00000028572_ENSMUST00000156910|mus_mus|mus_mus_mus_hu_False|1_8 (ssRNA)
RNA: GGGAGUUCUACAGUCCGACGAUCUUUAGAAAAUGUUAAAUACCAUGCUAAAAUAUUUUCAAAGGCUUAUUUUAUUUUACCAGAAGUCACAGGCAAGCAGACACUACAAGAAUAUAUGAAAAUGAAACAACAGUGUAAAAUGUACAACAGAGGAUUGAGCAUCA
B9: chr5:136386232:136386233:-_ENSMUSG00000051391_ENSMUST00000055808|mus_hu|FALSE|FALSE (ssRNA)
RNA: GGGAGUUCUACAGUCCGACGAUCAAGUACACAAUCGAUGGCUUGAUGUUACAUAUGGCUGUAAUGUAGAAAUACUGUAAACUGCAAUUUAGUGUUAAUACUGUCAACUAAUCAGAGACUUCGGAAAACUGGCAAGGCCUAAACCAACAGAGGAUUGAGCAUCA
B10: chr19:7991675:7991676:-_ENSG00000104980_ENST00000595831|hu_mus|motif|central (ssRNA)
RNA: GGGAGUUCUACAGUCCGACGAUCAUGUACAGGAAGUAAGAGCACUGAUUUAAAAACAAAAACAAAACAAAACAAAAGGACCGGAAGUGGCUUGGAAGGCAAUGCCAGUGGACUACUUAGAACAGCAGGCCAGGCCUCACCCGACAACAGAGGAUUGAGCAUCA
B11: chr19:7991675:7991676:-_ENSG00000104980_ENST00000595831|hu_mus|FALSE|FALSE (ssRNA)
RNA: B10 RNA with G82U, G83A
B12: chr14:79828021:79828022:+_ENSMUSG00000043881_ENSMUST00000061222|mus_mus|motif|central (ssRNA)
RNA: GGGAGUUCUACAGUCCGACGAUCAGGAUCAUAGCAGAGCAUGCGCUUACUGUUGACAGCGUAAAGAUAAUUCUGAACCACGGUUAGUUCAAAUGAAUAAAAGGAAUGUGGUACAGGAGCCACCAAUGCCCAUUGGUUCCUCUGCAACAGAGGAUUGAGCAUCA
B13: chr9:90322654:90322655:+_ENSG00000196730_ENST00000408954|hu_hu|FALSE|FALSE (ssRNA)
RNA: GGGAGUUCUACAGUCCGACGAUCAAAGAAAAGCGUAUAAGAAAUACACAUUUUGGAUAAAUAUGCACUUUUCUUUUUUAAAGGACAAUCAAUAUAGUAGUUAAAAAAAAUGUCAUUGAAAAGUUAGGAAUUCCAGCAAAAUUACAACAGAGGAUUGAGCAUCA
B14: chr3:49547525:49547526:-_ENSMUSG00000037892_ENSMUST00000035931|mus_hu|FALSE|FALSE (ssRNA)
RNA: GGGAGUUCUACAGUCCGACGAUCGUUCUUAUACUAAAAAUAAAAGCAAAAAUAUGAGAUCAUGCACUGGAGACAAAAGCUAAAAAUGAAUAGUUAUAACAAAGAAAGACAAUAUUCCAAAAGAUUAAAAUGUUCAAGUAUUGUCAACAGAGGAUUGAGCAUCA
B15: chr1:163112212:163112213:-_ENSG00000143248_ENST00000313961|hu_hu|hu_hu_hu_mus_False|1_18 (ssRNA)
RNA: GGGAGUUCUACAGUCCGACGAUCUUUUAUUAUCAGUAAGAGUGAGUUACAUACUAGGCAAAGUAUUGGAUACAAUAAUCAGGAAACAAACACUAUUGGUCCAGAAUUUAAAACUUUUGGGAUAAAUUGCUGGCACAGGAUUUACAACAGAGGAUUGAGCAUCA
B16: chr20:5919097:5919098:-_ENSG00000089195_ENST00000203001|hu_hu|FALSE|FALSE (ssRNA)
RNA: GGGAGUUCUACAGUCCGACGAUCGUUCUUAUUCUUGGGAUAUGAAAAAACAAGUAGUAAUGGCAUUUAAAGUUUAAUUACUAACUGUAUAAUGCCUGAGAACAAAAUUCAGAGCAAUUCUCAAAAGGGUUAAGAGUCAGACUCCAACAGAGGAUUGAGCAUCA
B17: chr4:21667751:21667752:+_ENSMUSG00000028252_ENSMUST00000108240|mus_mus|motif|central (ssRNA)
RNA: GGGAGUUCUACAGUCCGACGAUCUUCUAGUAUAUGAUUCAUCCUGUAAGGAAAUUCCUUUGGAAAAGCAUAUGAAAAUCGGGUUUUUAAUACAGAAGUAGUAGCAGCAAUCAAUCUUGUAUUUGAGACAACACCAAAUUCCUCCAACAGAGGAUUGAGCAUCA
B18: chr11:87794696:87794697:-_ENSMUSG00000020483_ENSMUST00000020775|mus_hu|motif|central (ssRNA)
RNA: GGGAGUUCUACAGUCCGACGAUCGCCUUUUAUUUUGUAUAGGGAAAGAAAGAGAAAAGGGAGAGGUGGGAGAGAUUUCCGGGUGCAAUACAACCAAAAAAUAUUUUUAAAGUCUUGAAAAAUAAACAUAAAGCAGCCUUCUUCCAACAGAGGAUUGAGCAUCA
B19: chr3:49547525:49547526:-_ENSMUSG00000037892_ENSMUST00000035931|mus_hu|motif|central (ssRNA)
RNA: B14 RNA with U80G, A81G
B20: chr1:154935262:154935263:-_ENSG00000160691_ENST00000448116|hu_hu|FALSE|FALSE (ssRNA)
RNA: GGGAGUUCUACAGUCCGACGAUCAUUUUGUGCUCAAGAAUAAGCAAUGGAAAAGAAAAUAGGAAAGUAAGUCUACAGCCCUAAAAUAUAUGCAUAUAAAACUUUAAAAGAAUGCAGUUCCAACUCUACAGAUGGUAUGUGGGGCAACAGAGGAUUGAGCAUCA
B21: chr1:154935262:154935263:-_ENSG00000160691_ENST00000448116|hu_hu|motif|central (ssRNA)
RNA: B20 RNA with U81G, A82G
B22: chr3:49547525:49547526:-_ENSMUSG00000037892_ENSMUST00000035931|mus_mus|motif|central (ssRNA)
RNA: GGGAGUUCUACAGUCCGACGAUCGUUCAUAUGCUAAAAAUACAAGCAAAACUGUGAUAGCAUGCACAAGAGACAAAAGCGGAAGGUGAAUAAUUAUAGCCAAAAAAAGAGAGACAAUGCAGUCGAUACAAAUGUUCAAGUAUGCAACAGAGGAUUGAGCAUCA

For the assay, the target named is T1, UNK ZnF1-3. Briefly: nsRBNS (natural sequence RNA bind-n-seq); RBNS binding buffer (assumed for nsRBNS): 25 mM Tris pH 7.5, 150 mM KCl, 3 mM MgCl2, 0.01% Triton X-100, 500 ug/ml BSA, 20 U/ml SUPERase-In, 4 C; UNK is unkempt and MSI1 is Musashi-1; names of the RNAs are library labels; protein concentration not given here; high values mean tight binding.
For the molecule B1, the binding signal worked out at 1.67 enrichment R.
The figure for B2 is 1.33 enrichment R; for B3 it is 1.04 enrichment R; for B4 it is 0.174 enrichment R.
B5 returned a binding signal of 0.524 enrichment R.
Molecule B6 yielded a binding signal of 2.28 enrichment R.
Then B7, with 0.992 enrichment R; and B8, with 1.97 enrichment R.
The figure for B9 is 1.26 enrichment R; for B10 it is 5.15 enrichment R.
The figure for B11 is 5.35 enrichment R; for B12 it is 1.02 enrichment R; for B13 it is 8.3 enrichment R.
On to B14, for which the binding signal is 4.56 enrichment R.
Then B15, with 1.27 enrichment R.
The molecule B16 yielded a binding signal of 0.585 enrichment R.
Then B17, with 0.985 enrichment R; and B18, with 3.42 enrichment R.
The figure for B19 is 3.95 enrichment R; for B20 it is 3.55 enrichment R.
The figure for B21 is 3.69 enrichment R; for B22 it is 1.91 enrichment R.
